In PubChem BioAssay AID1159580 (chemical genetic matrix, 2015):
Several values for one entry are separate records, joined by “and”; a condition that tells them apart may be missing. Equal entries are not always repeated. The campaign covered roughly 5,500 compounds. About 2,000 (36%) were called active. Roughly 18% stayed inconclusive and do not appear here. Cut-off read from the data, not from the text of the source: active = normalized growth mostly below about 0.91 (no sharp cut-off); inconclusive = no clear call, values can overlap the other calls; inactive = mostly above about 0.92. The list shows a part of the results.

Experiment: chemical genetic growth profiling, strain panel (AID 1159580);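 note: tested at 20 µM; growth read once vehicle control cultures reached saturation at 30 °C; 1 = growth at the plate median or of vehicle wells; lower values mean less growth of the strain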
Conditions: growth OD

Measured: normalized growth

CC(=O)N[C@@H]1[C@@H](C(O)[C@H](O)CO)O[C@](O)(C(=O)O)C[C@@H]1O (some centres not stated)
inactive: S. cerevisiae deletion strains, locus YAL013W, strain DEP1, hits give low values 1.01 | S. cerevisiae deletion strains, locus YBR021W, strain FUR4, hits give low values 1.02 | S. cerevisiae deletion strains, locus YBR229C, strain ROT2, hits give low values 1 | S. cerevisiae deletion strains, locus YCL029C, strain bik1, hits give low values 0.997 | S. cerevisiae deletion strains, locus YDL035C, strain GPR1, hits give low values 1.01 | S. cerevisiae deletion strains, locus YDL074C, strain BRE1, hits give low values 1.04 | S. cerevisiae deletion strains, locus YDL101C, strain DUN1, hits give low values 1.03 | S. cerevisiae deletion strains, locus YDL134C, strain PPH21, hits give low values 1 | S. cerevisiae deletion strains, locus YDL185W, strain tfp1, hits give low values 1.02 | S. cerevisiae deletion strains, locus YDL192W, strain arf1, hits give low values 0.999 | S. cerevisiae deletion strains, locus YDR101C, strain arx1, hits give low values 1 | S. cerevisiae deletion strains, locus YDR150W, strain NUM1, hits give low values 1 | S. cerevisiae deletion strains, locus YDR162C, strain NBP2, hits give low values 1.02 | S. cerevisiae deletion strains, locus YDR318W, strain mcm21, hits give low values 1.01 | S. cerevisiae deletion strains, locus YDR388W, hits give low values 1.01 | S. cerevisiae deletion strains, locus YDR502C, strain sam2, hits give low values 0.998 | S. cerevisiae deletion strains, locus YEL061C, strain CIN8, hits give low values 1 | S. cerevisiae deletion strains, locus YER110C, hits give low values 1 | S. cerevisiae deletion strains, locus YER155C, strain BEM2, hits give low values 1 | S. cerevisiae deletion strains, locus YER167W, strain BCK2, hits give low values 1 | S. cerevisiae deletion strains, locus YGL078C, strain dbp3, hits give low values 0.982 | S. cerevisiae deletion strains, locus YGL086W, strain mad1, hits give low values 1 | S. cerevisiae deletion strains, locus YGL248W, strain PDE1, hits give low values 1.01 | S. cerevisiae deletion strains, locus YGR078C, strain PAC10, hits give low values 1.03 | S. cerevisiae deletion strains, locus YGR135W, strain pre9, hits give low values 1.01 | S. cerevisiae deletion strains, locus YGR229C, strain SMI1, hits give low values 1.02 | S. cerevisiae deletion strains, locus YGR252W, strain gcn5, hits give low values 0.958 | S. cerevisiae deletion strains, locus YHR030C, strain SLT2, hits give low values 0.998 and 1.01 | S. cerevisiae deletion strains, locus YHR079C, strain IRE1 (second series), hits give low values 1.01 | S. cerevisiae deletion strains, locus YHR079C, strain IRE1, hits give low values 1 | S. cerevisiae deletion strains, locus YHR094C, strain hxt1, hits give low values 1.01 | S. cerevisiae deletion strains, locus YHR129C, strain ARP1, hits give low values 1.02 | S. cerevisiae deletion strains, locus YHR200W, strain rpn10, hits give low values 1.01 | S. cerevisiae deletion strains, locus YIL066C, strain RNR3, hits give low values 1.02 | S. cerevisiae deletion strains, locus YIL073C, strain SPO22, hits give low values 1.02 | S. cerevisiae deletion strains, locus YIL125W, strain kgd1, hits give low values 0.993 | S. cerevisiae deletion strains, locus YIR030C, strain dcg1, hits give low values 0.999 | S. cerevisiae deletion strains, locus YJL095W, strain BCK1, hits give low values 1.06 and 0.995 | S. cerevisiae deletion strains, locus YJL134W, strain LCB3, hits give low values 1.01 | S. cerevisiae deletion strains, locus YJL168C, strain set2, hits give low values 1.01 | S. cerevisiae deletion strains, locus YJL187C, strain SWE1 (second series), hits give low values 1.04 | S. cerevisiae deletion strains, locus YJR043C, strain POL32, hits give low values 1.04 | S. cerevisiae deletion strains, locus YJR066W, strain TOR1, hits give low values 0.916 | S. cerevisiae deletion strains, locus YJR075W, strain HOC1, hits give low values 1.02 | S. cerevisiae deletion strains, locus YKL009W, strain mrt4, hits give low values 1.02 | S. cerevisiae deletion strains, locus YKL068W, hits give low values 0.998 | S. cerevisiae deletion strains, locus YKL085W, strain MDH1 (second series), hits give low values 1 | S. cerevisiae deletion strains, locus YKL085W, strain MDH1, hits give low values 1 | S. cerevisiae deletion strains, locus YKL190W, strain CNB1, hits give low values 1.01 | S. cerevisiae deletion strains, locus YKR001C, strain vps1, hits give low values 1.01 | S. cerevisiae deletion strains, locus YLR039C, strain RIC1, hits give low values 1.02 | S. cerevisiae deletion strains, locus YLR058C, strain SHM2, hits give low values 1.01 | S. cerevisiae deletion strains, locus YLR102C, strain apc9, hits give low values 1.01 | S. cerevisiae deletion strains, locus YLR113W, strain HOG1, hits give low values 1.05 | S. cerevisiae deletion strains, locus YLR262C, strain YPT6, hits give low values 1.03 | S. cerevisiae deletion strains, locus YLR268W, strain sec22, hits give low values 1.07 | S. cerevisiae deletion strains, locus YLR330W, strain CHS5, hits give low values 1 | S. cerevisiae deletion strains, locus YLR342W, strain FKS1 (second series), hits give low values 1.02 | S. cerevisiae deletion strains, locus YLR371W, strain rom2, hits give low values 1.01 | S. cerevisiae deletion strains, locus YLR418C, strain cdc73, hits give low values 1.01 | S. cerevisiae deletion strains, locus YML016C, strain PPZ1, hits give low values 1.01 | S. cerevisiae deletion strains, locus YML032C, strain rad52, hits give low values 1.05 | S. cerevisiae deletion strains, locus YML124C, strain tub3, hits give low values 0.997 | S. cerevisiae deletion strains, locus YMR078C, strain ctf18, hits give low values 1.01 | S. cerevisiae deletion strains, locus YMR223W, strain ubp8, hits give low values 0.975 | S. cerevisiae deletion strains, locus YMR263W, strain SAP30, hits give low values 1.02 | S. cerevisiae deletion strains, locus YMR307W, strain GAS1, hits give low values 1.01 | S. cerevisiae deletion strains, locus YNL067W, strain RPL9B, hits give low values 1.05 | S. cerevisiae deletion strains, locus YNL128W, strain TEP1, hits give low values 1.03 | S. cerevisiae deletion strains, locus YNL153C, strain GIM3, hits give low values 1.04 | S. cerevisiae deletion strains, locus YNL183C, strain NPR1, hits give low values 0.913 | S. cerevisiae deletion strains, locus YNL233W, strain BNI4, hits give low values 1.03 | S. cerevisiae deletion strains, locus YNL250W, strain rad50, hits give low values 0.999 | S. cerevisiae deletion strains, locus YNL271C, strain bni1, hits give low values 1.01 | S. cerevisiae deletion strains, locus YNL298W, strain CLA4, hits give low values 0.994 | S. cerevisiae deletion strains, locus YNL307C, strain MCK1, hits give low values 1 | S. cerevisiae deletion strains, locus YNL322C, strain KRE1, hits give low values 1 | S. cerevisiae deletion strains, locus YNR052C, strain pop2, hits give low values 1.01 | S. cerevisiae deletion strains, locus YOL006C, strain TOP1, hits give low values 1.15 | S. cerevisiae deletion strains, locus YOL012C, strain htz1 1.02 | S. cerevisiae deletion strains, locus YOL147C, strain pex11, hits give low values 1 | S. cerevisiae deletion strains, locus YOR061W, strain CKA2, hits give low values 1.01 | S. cerevisiae deletion strains, locus YOR069W, strain VPS5, hits give low values 1.01 | S. cerevisiae deletion strains, locus YOR136W, strain idh2, hits give low values 0.986 | S. cerevisiae deletion strains, locus YOR144C, strain elg1, hits give low values 0.994 | S. cerevisiae deletion strains, locus YOR184W, strain ser1, hits give low values 0.994 | S. cerevisiae deletion strains, locus YOR231W, strain MKK1, hits give low values 0.996 | S. cerevisiae deletion strains, locus YOR316C, strain cot1, hits give low values 1.01 | S. cerevisiae deletion strains, locus YPL055C, strain LGE1, hits give low values 1.02 | S. cerevisiae deletion strains, locus YPL241C, strain CIN2, hits give low values 1.01 | S. cerevisiae deletion strains, locus YPL256C, strain CLN2, hits give low values 0.99 | S. cerevisiae deletion strains, locus YPR119W, strain clb2, hits give low values 1 | S. cerevisiae deletion strains, locus YPR141C, strain kar3, hits give low values 0.999 | S. cerevisiae deletion strains, locus YPR163C, strain tif3, hits give low values 1.01 | S. cerevisiae deletion strains, locus YPR167C, strain met16, hits give low values 1 | S. cerevisiae deletion strains, strain wtn01, hits give low values 1.01 | S. cerevisiae strains, strain wild type, hits give low values 1.01
